PubChem BioAssay AID686978 (National Center for Advancing Translational Sciences (NCATS), 2013)
Among all 420,000 compounds or so, about 64,000 (15%) were called active. Another 27% or so got no clear call; they are omitted. The list is a sample of the results. A number with no mark means an inactive call. Calls come from the whole dose curve; as a rule, active = well fitted inhibition curve with a large enough effect; inconclusive = small, poorly fitted or top-dose-only effect; inactive = flat fitted curve, though single readings scatter.

test: qHTS for Inhibitors of human tyrosyl-DNA phosphodiesterase 1 (TDP1): qHTS in cells in absence of CPT; details: DT40 Tdp1-/- hTDP1 cells, no CPT, ATP luminescence, 48 h; activity change, negative = growth inhibition: at 46.2 µM (top of the series); note: nearly all actives have a fitted effect of over 55% in size
Procedure, shortened: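 Readout: luminescence from CellTiter-Glo after 30 min in the dark at RT. Cells: DT40 Tdp1-/- with stable hTDP1, 400/well. Exposure: compounds alone, ≥48 hr, 37 °C.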
% is set by controls: 0 for no effect and ±100 for the full control effect; potency is the fitted concentration of half-maximal effect.

| SMILES | activity change, negative = growth inhibition [%] | Potency |
| --- | --- | --- |
| COc1ccc(OC)c2[nH]c(=O)c(CCNC(=O)C(C)(C)C)cc12 | -3.77 | – |
| CCOC(=O)c1c(NC(=O)C2(C)Cc3ccccc3C(=O)O2)sc2c1CCCC2 (stereo unspecified) | – | 16.4 µM (active) |
| CC1CC(C)CN(C(=O)C2CC(=O)N(c3ccc(F)cc3)C2)C1 (stereo unspecified) | -1.19 | – |
| CCN1CC(CN(C)Cc2nc(-c3ccc(Cl)cc3)no2)CC1=O (stereo unspecified) | – | 16.4 µM (active) |
| COc1ccc2nc(Nc3nc4cc5c(cc4s3)OCCO5)sc2c1 | -11.8 | – |
| O=C1CCC(C(=O)N2CCC(O)(c3ccccc3)CC2)CN1CCc1ccccc1 (stereo unspecified) | -9.99 | – |
| COc1ccc(Cn2c(-c3ccc(Cl)cc3)c[n+]3ccccc23)cc1 | – | 1.16 µM (active) |
| O=C(C1=C[C@H](c2coc3ccccc3c2=O)C[C@H](OCc2ccc(CO)cc2)O1)N1CCN(Cc2ccccc2)CC1 | – | 18.4 µM (active) |
| CC(=O)Nc1ccc(SCC(=O)NC(=O)c2ccc(Cl)cc2)cc1 | -7.14 | – |
| CCOC(=O)N1CCC(NC(=O)Cc2cn(C)c3ccccc23)CC1 | -10.6 | – |
| Cc1ccc(Cn2c(SCC(=O)N/N=C/c3ccccc3OCC(=O)O)nc3ccccc32)cc1 | 13 | – |
| CCN(CC)C(=O)C1CCC(C)(C(=O)O)C1(C)C (stereo unspecified) | -3.85 | – |
| COCCNc1nc(-n2nc(C)cc2C)nc2sc3c(c12)CCCC3 | – | 5.17 µM (active) |
| COc1ccc(C(=O)N(Cc2ccccc2)c2ccc(C)cc2)cc1S(=O)(=O)N1CCOCC1 | – | 14.6 µM (active) |
| NS(=O)(=O)c1ccc(NC(=O)COC(=O)c2c3c(nc4ccccc24)/C(=C\c2ccc4c(c2)OCO4)CCC3)cc1 | – | 13 µM (active) |
| O=c1cc(O)c(-c2cccc(C(F)(F)F)c2)c(Cl)[nH]1 | -13.8 | – |
| COC(=O)CN1C(=O)[C@H]2[C@@H](/C=C/c3ccccc3)N3C(=O)CN(Cc4ccccc4)C(=O)[C@@]3(Cc3ccccc3)[C@H]2C1=O | -15.4 | – |
| Cc1ccc2nc3c(cc(C(=O)NCCc4ccccc4)c(=N)n3CC3CCCO3)c(=O)n2c1 (stereo unspecified) | – | 20.6 µM (active) |
| Cc1sc2nc(-c3ccccc3F)oc(=O)c2c1C | 1.12 | – |

| SMILES | activity change, negative = growth inhibition [%] | Potency |
| --- | --- | --- |
| O=c1o[nH]c(-c2ccccc2)c1N=Nc1c(F)cccc1Cl | -4.15 | – |
| Cc1ccc(CN2CCN(Cc3cn(C)nc3-c3ccccc3)CC2CCO)o1 (stereo unspecified) | -4.56 | – |
| CCN(Cc1ccncc1)C(=O)[C@@H](CO)c1ccccc1 | 2.72 | – |
| Cc1nc(Cl)c(C#N)c2c1CCCC2 | -8.66 | – |
| CCC(C(=O)OCCN(CC)CC)c1ccccc1 (stereo unspecified) | -14.4 | – |
| CC(=O)NC1=NN(C(C)=O)C(C)(c2ccc(Cl)s2)S1 (stereo unspecified) | – | 5.17 µM (active) |
| NNC(=O)COc1ccc(C2SCCS2)cc1 | 1.8 | – |
| CCc1ccc(C2C(C(=O)Nc3ccccc3)=C(C)Nc3c(C(=O)Nc4ccc(C)cc4)cnn32)cc1 (stereo unspecified) | – | 23.1 µM (active) |
| Cc1ccc(C(=O)NCCSc2c(C)[nH]c3ccccc23)cc1C | – | 25.9 µM (active) |
| CN(c1ccccc1)S(=O)(=O)c1ccc(Cl)c(C(=O)OCC(=O)NCc2ccco2)c1 | 0.341 | – |
| Cc1ccccc1NC(=O)c1cnn(-c2ccccc2)c1NC(=O)c1ccco1 | -7.32 | – |
| COc1ccc([C@H]2N[C@]3(CCCN(Cc4ccco4)C3=O)[C@H]3C(=O)N(C)C(=O)[C@@H]23)cc1 | -28.7 | – |
| CCN1CCCC1Cn1cnc2c([nH]c3cc(OC)ccc32)c1=O (stereo unspecified) | -0.0102 | – |
| Cc1ccc([C@H]2N[C@]3(CCCN(CC4CCCCC4)C3=O)[C@H]3C(=O)N(Cc4ccccc4)C(=O)[C@@H]23)cc1 | – | 23.1 µM (active) |
| CCCCCCCCCCOC(=O)Cn1c(COc2cccc(OC)c2)[n+](C)c2ccccc21 | – | 2.31 µM (active) |
| COc1ccc(CCNS(=O)(=O)c2ccc(C(=O)NCc3ccco3)cc2)cc1OC | -12.5 | – |
| CCCCC(NC(=O)c1cccc(Br)c1)C(=O)O (stereo unspecified) | 1.16 | – |
| CCc1cc(=O)oc2cc(C)cc(OC(C)C(=O)O)c12 (stereo unspecified) | 6.97 | – |
| CC(=O)Nc1ccc(NC(=O)CN2CCCC(C)C2)c(Cl)c1 (stereo unspecified) | -19.7 | – |

| SMILES | activity change, negative = growth inhibition [%] | Potency |
| --- | --- | --- |
| CCOc1cc2c(Cl)ncnc2c(OCC)c1OCC | -0.504 | – |
| CC(NC(=O)Nc1cccc([N+](=O)[O-])c1)c1ccc2c(c1)OCO2 (stereo unspecified) | -18.9 | – |
| CC1CCN(C(=O)CCNC(=O)c2ccccc2)CC1 | -1.19 | – |
| CCNC(=O)N1CCNC(=O)C1CC(=O)Nc1ccc(C(=O)OCC)cc1 (stereo unspecified) | 4 | – |
| CC1=NC2(CCCc3c2no[n+]3[O-])N(O)C1(C)C (stereo unspecified) | -12 | – |
| Cc1ccc(NS(=O)(=O)c2ccc(N/N=C/c3ccccc3OCC(=O)O)c([N+](=O)[O-])c2)c(C)c1 | -4.92 | – |
| O=C(CN1C(=O)c2ccccc2S1(=O)=O)N1CCc2ccccc21 | -1.33 | – |
| CCn1c(O)c(N=NC2=NC(=O)CS2)c2cc(C)ccc21 | -23.4 | – |
| Cc1nonc1OCCn1nnnc1N | -1.77 | – |
| O=c1c(-c2cccs2)nc2cnc(Oc3ccccc3)nc2n1-c1ccccc1 | -6.07 | – |
| O=C(CCC(=O)N1CCN(S(=O)(=O)c2ccccc2)CC1)NC1CCCc2ccccc21 (stereo unspecified) | -23.6 | – |
| COCCn1c(-c2ccc(OC)c(OC)c2)nc2ccccc21 | -26.5 | – |
| CS(=O)(=O)NC(=O)CCC/C=C\C[C@H]1C(=O)C[C@@H](O)[C@@H]1/C=C/[C@H](O)COc1ccccc1 | -1.9 | – |
| C=CCSc1nnc(Cn2c(=O)sc3ccccc32)n1C | 10.5 | – |
| Cc1ccccc1CNC(=O)C1CCCN(S(=O)(=O)N(C)c2ccc(F)cc2)C1 (stereo unspecified) | – | 18.4 µM (active) |
| CCC(=O)Nc1cccc(NC(=O)c2cccnc2)c1 | 7.17 | – |
| COCCn1c(C)cc(C(=O)CSc2ncnc3sc4c(c23)CCC4)c1C | -8.09 | – |
| CC1(C)CC(=O)C(N=Nc2ccc(S(=O)(=O)N3CCCCCC3)cc2)=C(O)C1 | 0.194 | – |
